# Data reported in ChEMBL document CHEMBL3433997, “St. Jude Leishmania screening dataset” (2016).
# What was measured:
# Type in all cases: functional
# [1] = target: Solute carrier family 2, facilitated glucose transporter member 1 (Homo sapiens) (UniProt P11166); experiment: ST_JUDE_LEISH: Cytotoxicity at 2uM final concentration against transgenic Leishmania Mexicana promastigotes LmGLUT1 that are glucose transport deficient and complemented with the human glucose transporter GLUT1. Activity is measured by DNA content using SYBR green in vitro
# Solute carrier family 2, facilitated glucose transporter member 1 (Homo sapiens), sequence (P11166 whole entry): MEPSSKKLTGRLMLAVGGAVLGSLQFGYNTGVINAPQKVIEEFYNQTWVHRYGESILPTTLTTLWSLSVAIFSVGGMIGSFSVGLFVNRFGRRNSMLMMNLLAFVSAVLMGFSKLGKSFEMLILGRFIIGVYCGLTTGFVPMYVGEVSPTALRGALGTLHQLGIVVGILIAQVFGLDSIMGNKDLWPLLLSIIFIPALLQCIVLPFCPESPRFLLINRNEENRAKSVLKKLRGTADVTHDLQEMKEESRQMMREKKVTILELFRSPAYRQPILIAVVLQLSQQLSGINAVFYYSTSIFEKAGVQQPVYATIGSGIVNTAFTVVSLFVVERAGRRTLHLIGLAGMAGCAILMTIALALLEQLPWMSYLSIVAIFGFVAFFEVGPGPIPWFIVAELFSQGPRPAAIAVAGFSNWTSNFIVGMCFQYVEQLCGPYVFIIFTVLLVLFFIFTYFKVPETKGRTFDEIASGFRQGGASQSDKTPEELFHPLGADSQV
# [2] = target: Hexose transporter 1 (Plasmodium falciparum) (UniProt O97467); experiment: ST_JUDE_LEISH: Cytotoxicity at 2uM final concentration against transgenic Leishmania Mexicana promastigotes LmPfHT that are glucose transport deficient and complemented with the Plasmodium falciparum hexose transporter. Activity is measured by DNA content using SYBR green in vitro
# [3] = target: Glucose transporter (Leishmania mexicana) (UniProt O61059); experiment: ST_JUDE_LEISH: Cytotoxicity at 2uM final concentration against transgenic Leishmania Mexicana promastigotes LmGT2 that are glucose transport deficient and complemented with the L. Mexicana glucose transporter 2. Activity is measured by DNA content using SYBR green in vitro
Structure (SMILES),inhibition [1] [%],inhibition [2] [%],inhibition [3] [%]
O=C(Nc1ccc(Oc2ccccc2)cc1)N1CCC(CCN2CCC(c3c[nH]c4ccccc34)CC2)CC1,4.42,2.98,5.21
Fc1ccc(C=NNc2nc3ccccc3[nH]2)cc1,16.4,13.1,12.1
COc1cc2ncnc(NCCc3ccccc3Cl)c2cc1OC,-1.61,-0.48,-0.92
CC(C)(NCc1ccc(OC(F)(F)F)cc1)c1nc(-c2ccc(Cl)c(O)c2)c(-c2ccncc2)[nH]1,-0.58,-0.36,1.94
CCCNCc1ccc(-c2ccc(CN(Cc3cnc(C)cn3)C(=O)/C=C/c3ccccc3C)cc2)nc1,2.17,0.74,0.97
Cc1ccc(Nc2ccnc3ccc(C(F)(F)F)cc23)cc1O,4.92,3.33,2.31
O=C(CC1CCCC1)Nc1ccc2c(c1)CCC2,2.83,3.17,1.69
COc1cccc2cc(C(=O)N[C@@H](CC(C)C)C(=O)N[C@H](/C=N/N(C)C(=O)OC(C)(C)C)CC(=O)OC(C)(C)C)oc12,2.84,3.79,3.79
COc1ccc(C2(CNCC(O)c3cccc([N+](=O)[O-])c3)CCCC2)cc1OC (stereo unspecified),2.7,4.72,3.66
COc1ccc(N2CCN(CCCCNC(=O)c3ccc(NC(=O)c4cc(Cl)cc(Cl)c4)cc3)CC2)c(OC)c1,2.07,3.87,3.2
CCc1cc(I)c2c(c1)C(NCCCNc1cc(=O)c3ccccc3[nH]1)CCN2 (stereo unspecified),2.28,4.39,1.86
COc1ccc(CCN(C)CCOc2ccc(NC(=O)c3cc(SC)cc4c(=O)c5ccccc5[nH]c34)cc2)cc1OC,4.06,3.15,2.82
